Source: PubChem BioAssay (several laboratories)
Cl transport mod – KCC2 cotransporter modulators, thallium flux, primary screen, cell-based, HEK293 KCC2, FluoZin-2 fluorescence, MLSMR; Solute carrier family 12 member 5 (Homo sapiens), Q9H2X9; KCC2 cells, thallium flux FluoZin-2 fluorescence; B-score of Tl+ flux slope (higher = more flux/activation; lower = inhibition) at 10 µM; actives 2.2% (n = 190,000);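 active means thallium flux slope and its plate-corrected score both differing from the plate sample mean at a set confidence after two filtering rounds, in either direction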;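 further: slope of fluorescence scaled to starting intensity during 10 to 20 s after thallium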
Target sequence (Q9H2X9 whole entry, looked up): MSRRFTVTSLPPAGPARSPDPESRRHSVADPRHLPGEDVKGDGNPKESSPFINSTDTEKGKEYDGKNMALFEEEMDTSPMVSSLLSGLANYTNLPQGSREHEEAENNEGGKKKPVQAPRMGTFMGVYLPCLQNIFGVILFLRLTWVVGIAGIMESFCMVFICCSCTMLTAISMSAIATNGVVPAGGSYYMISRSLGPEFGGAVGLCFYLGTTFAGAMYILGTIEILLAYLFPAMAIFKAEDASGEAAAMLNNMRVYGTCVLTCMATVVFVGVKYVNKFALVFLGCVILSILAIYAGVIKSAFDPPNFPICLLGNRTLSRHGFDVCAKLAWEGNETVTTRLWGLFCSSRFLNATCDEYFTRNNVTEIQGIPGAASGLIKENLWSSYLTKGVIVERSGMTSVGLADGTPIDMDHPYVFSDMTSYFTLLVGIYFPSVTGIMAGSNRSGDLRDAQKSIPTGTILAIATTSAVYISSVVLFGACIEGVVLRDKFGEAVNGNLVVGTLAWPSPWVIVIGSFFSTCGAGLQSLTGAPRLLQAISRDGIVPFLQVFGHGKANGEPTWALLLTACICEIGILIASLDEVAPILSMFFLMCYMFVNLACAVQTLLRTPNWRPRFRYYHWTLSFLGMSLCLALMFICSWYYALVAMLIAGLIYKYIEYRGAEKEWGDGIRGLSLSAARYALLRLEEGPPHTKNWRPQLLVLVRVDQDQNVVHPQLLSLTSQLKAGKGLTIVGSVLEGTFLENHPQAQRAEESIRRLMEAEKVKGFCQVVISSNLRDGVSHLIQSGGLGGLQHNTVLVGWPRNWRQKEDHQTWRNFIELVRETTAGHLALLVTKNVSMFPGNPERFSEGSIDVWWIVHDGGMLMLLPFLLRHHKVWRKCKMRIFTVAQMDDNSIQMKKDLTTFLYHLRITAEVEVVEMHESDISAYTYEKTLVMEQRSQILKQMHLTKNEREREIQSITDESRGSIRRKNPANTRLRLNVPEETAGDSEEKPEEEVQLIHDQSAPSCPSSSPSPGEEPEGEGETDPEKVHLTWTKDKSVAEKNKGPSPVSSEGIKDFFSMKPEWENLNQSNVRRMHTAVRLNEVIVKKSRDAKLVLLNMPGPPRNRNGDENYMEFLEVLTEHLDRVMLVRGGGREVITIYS
EP2 modulator – EP2 receptor modulators, cAMP readout, primary screen, cell-based, HTRF cAMP, PGE2 stimulation; Prostaglandin E2 receptor EP2 subtype (Homo sapiens), P43116; actives 0.83% (n = 260,000); EP2-expressing cells, cAMP HTRF FRET, PGE2 co-stimulation; induction, % at 25 µM;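 active means compounds whose cAMP rise, as percent of the full-agonist control response, exceeds 60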;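 further: rat C6 glioma line stably carrying human EP2 under a CMV promoter; the protocol text gives 20 µM as final concentration; 100% = response of wells given 1 µM PGE2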
PGE2 EP2 inh – human EP2 receptor antagonists, primary screen, TR-FRET cAMP, C6 glioma cells | Prostaglandin E2 receptor EP2 subtype (Homo sapiens), P43116 | inhibition, % at 25 µM | C6 glioma cells expressing human EP2; cells stimulated with saturating PGE2 | actives 0.52% (n = 260,000);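 active means percent inhibition above 40 after rounding to a whole number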;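 further: rat C6 glioma host cells with rolipram phosphodiesterase inhibitor present; the protocol text gives 20 µM as final concentration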
S1P3 antag – S1P3 receptor antagonists, primary screen, cell-based; AID 485, 2006; actives 0.27% (n = 170,000); Sphingosine 1-phosphate receptor 3 (Homo sapiens), Q99500; CHO S1P3 NFAT-BLA reporter, FRET fluorescence, antagonist mode; inhibition, % at 4.98 µM;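 active means inhibition above the plate cutoff, the mean inhibition of test wells on that plate plus 3 SD, cut at about 28% in these data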;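 further: cells challenged with S1P at its EC80 of 0.8 µM; blue over green emission ratio from cleaved BLA substrate after 4 h stimulation; 0% = S1P-stimulated wells and 100% = unstimulated DMSO-only wells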
EP2 confirm – cAMP induction in EP2, EP4, beta2-AR and parental cells, confirmation, counter-screen for EP2 modulator project, cell-based, five parallel assays, C6 glioma, HEK293. calls only at 20 µM (by protocol). shares compounds with EP2 modulator. cAMP HTRF induction; plus low (about EC15) PGE2 agonist. actives 47% (n = 1,300);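 active means cAMP induction above 50% in the main assay while under 30% in all four parallel counter assays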;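 further: rat C6 glioma cells stably expressing human EP2 receptor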
Numbers without * were called inactive; i = inactive; / = not tested or not shown; + = active, no number; ! = a repeat was not active. A selection: hits, their analogues and other compounds. The true share with any hit is near 3.1%.

SMILES	Cl transport mod	EP2 modulator	PGE2 EP2 inh	S1P3 antag	EP2 confirm
Fc1ccccc1Nc1nc2c(s1)CCc1ccccc1-2	-0.016	79*	21	9	+
Cc1nnc(SCC(=O)NC2CCCCC2)n1C1CCCCC1	0.89	53	15	4	i
S=C(Nc1ccccc1)Nc1nc2ccccc2s1	/	-33	7	/	/
COc1ccc(-n2c(COc3ccc(Cl)cc3)nnc2SCc2ccc(C#N)cc2)cc1	-0.74	53	5	/	i
CCc1ccccc1NC(=S)N(Cc1ccco1)C(C)c1cccs1 (configuration not stated)	0.52	60	4	-29	i
CCC(CC)NC(=O)c1c(-c2ccccc2)noc1C	/	-15	8	/	/
CCSc1ccccc1C(=O)Nc1ccc([N+](=O)[O-])cc1OC	-1.7	66*	0	-9	i
Cc1cc(O)c(C=O)c2c1C(=O)Oc1c(COC(=O)/C=C/C(=O)O)c(O)c(C(=O)O)c(C)c1O2	/	63*	9	/	+
COc1ccc(C(=O)c2ccccc2)c(O)c1	0.75	41	3	5	+
CCOC(=O)c1c(NC(=O)c2ccoc2C)sc(C(=O)N(C)C)c1C	/	54	13	/	i
CCc1ccc2[nH]c(=O)c(CN(Cc3nnnn3C3CCCC3)C3CCCCC3)cc2c1	0.38	74*!	12	-15	+
COc1ccc(-c2nnc(N3CCC(C)CC3)c3ccccc23)cc1	-0.64	66*	/	/	i
COc1cccc(NC(=S)N(CCCO)Cc2cc3ccc(C)cc3[nH]c2=O)c1	/	-60	10	/	/
Cc1cc(SC(C)C(=O)O)nc2ccccc12 (configuration not stated)	-0.14	68*	12	-2	i
COc1cc(S(=O)(=O)N(Cc2ccc(C)cc2)Cc2ccco2)ccc1-n1cnnn1	1.7	26	2	/	/
CCC(C(=O)NC(C)c1nc(-c2cccnc2)n[nH]1)c1ccccc1 (configuration not stated)	/	1	4	/	/
CCOC(=O)Nc1sc2c(c1C(=O)OCC)CCC2	0.44	74*	4	/	i
CC[C@@H](Cn1nc(-c2cccs2)oc1=O)NC(=O)C(C)C	/	0	4	/	/
Oc1ccc(/C=N/N2CCN(C3c4ccccc4-c4ccccc43)CC2)cc1	/	10	14	-8	/
COC(=O)c1ccc(OCC(=O)c2ccc(O)cc2O)cc1	-0.38	-7	1	-26	/
O=C(Cc1cccc2ccccc12)NC(=S)Nc1cccc(C(=O)O)c1	-0.48	-4	5	-1	/
COc1ccc2c(c1)c(=O)c(Br)c(C)n2Cc1ccccc1	-0.13	68*	-1	-18	+
O=c1c2ccccc2n(Cc2ccc(Cl)cc2)c(=O)n1Cc1ccco1	-0.37	51	4	7	+
FC(F)(F)c1cc(-c2ccccc2)nc(N2CCOCC2)n1	0.27	65*	10	/	i
Cc1cc(-c2n[nH]c(=S)n2/N=C/c2cccc(O)c2)n[nH]1	-0.074	-3	9	-3	/
SMILES	Cl transport mod	EP2 modulator	PGE2 EP2 inh	S1P3 antag	EP2 confirm
CC1CCN(C(=O)CSc2nc3ccccc3n2Cc2ccccc2F)CC1	/	44	8	/	/
Cc1noc(C)c1CSc1nc2ccccc2c(=O)n1-c1ccccc1	-1	53	15	7	i
CCCCn1c(-c2csc3c2CCCC3)n[nH]c1=S	3*	55	2	/	i
CCn1c2ccc(OC)cc2c2nc3ccccc3nc21	-1.1	56	5	/	i
O=[N+]([O-])c1ccc(/C=C/C2=NN(c3ccccc3)C(c3ccco3)C2)cc1 (configuration not stated)	0.54	8	8	-6	/
CCCCNCC(=O)Nc1sc(C)c(C)c1C(=O)OCC	0.31	53	3	/	i
CCOC(=O)c1c(NC(=O)CN2C(=O)NC3(CCCCCC3)C2=O)sc(C)c1-c1ccc(C)cc1	0.4	68*	13	5	+
